Reference: PubChem BioAssay (Tox21)
Several values for one entry are separate records, joined by “and”; a condition that tells them apart may be missing. Equal entries are not always repeated. Unmarked numbers belong to inactive results. Records with an inconclusive call do not appear. Entries that show only a call come without a potency. Activity calls are given as the source filed them. Unless noted, calls follow the shape of the dose curve; as a rule, active = well fitted curve in the direction sought with a large enough effect in the repeat runs; inconclusive = weak or mixed curves; inactive = no such curve, though single readings can be large; an effect the other way counts as inactive or inconclusive.

How the values were obtained:
[1] = qHTS assay to identify small molecule antagonists of the estrogen receptor alpha (ER-alpha) signaling pathway using the BG1 cell line in the presence of 0.1 nM 17-beta-estradiol - cell viability counter screen (AID 1259241); also: nearly all actives have a fitted effect of over 40% in size
Outline: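 Viability in VM7Luc4E2 cells after 22 hr compound exposure under 0.1 nM 17beta-estradiol stimulation, by CellTiter-Fluor.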

[2] = qHTS assay to identify small molecule antagonists of the androgen receptor (AR) signaling pathway using the MDA cell line in the presence of 0.5 nM R1881 - cell viability counter screen (AID 1259242); also: nearly all actives have a fitted effect of over 45% in size
Outline: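 Human breast carcinoma MDA-kb2 cells, cultured without CO2, receive compounds alongside 0.5 nM (final) R1881 agonist. After 16 hr at 37C, viability is taken as live-cell protease signal.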

[3] = target: Androgen receptor (Homo sapiens) (UniProt P10275); test: qHTS assay to identify small molecule antagonists of the androgen receptor (AR) signaling pathway using the MDA cell line in the presence of 0.5 nM R1881 (AID 1259243); also: nearly all actives have a fitted effect of over 50% in size; also: potency is read from the fitted curve at half-maximal effect
Outline: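 Cells: MDA-kb2 (MMTV-luc). Stimulus: 0.5 nM R1881. Time: 16 hr, 37C, no CO2. Detection: ONE-Glo luminescence after 30 min at RT.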

[4] = target: Estrogen receptor (Homo sapiens) (UniProt P03372); test: qHTS assay to identify small molecule antagonists of the estrogen receptor alpha (ER-alpha) signaling pathway using the BG1 cell line in the presence of 0.1 nM 17-beta-estradiol (AID 1259244); also: nearly all actives have a fitted effect of over 50% in size
Outline: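 Seeding of stripped-serum-adapted VM7Luc4E2 cells, 24 h attachment, compound transfer, then 0.1 nM final 17beta-estradiol; after 22 h incubation, ONE-Glo reagent and luminescence reading.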

[5] = qHTS assay to identify small molecule HDAC inhibitors (AID 1259364); also: potency is read from the fitted curve at half-maximal effect;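 also: wild-type HCT-116 cells with endogenous class I/II HDAC activity; nearly all actives have a fitted effect of over 45% in size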
Outline: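 After a 2 hr compound incubation (37C, 5% CO2), HCT-116 cells seeded at 1,500/well the day before received HDAC-Glo reagent; signal read as luminescence after 30 min at room temperature.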

[6] = qHTS assay to identify small molecule HDAC inhibitors - cell viability counter screen (AID 1259365); also: series mostly up to about 92 µM; nearly all actives have a fitted effect of over 50% in size
Outline: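 Cytotoxicity was gauged in wild-type HCT-116 cells after a brief 2hr treatment with DMSO-dissolved compounds at 37C and 5% CO2, using CellTiter-Glo luminescence developed for 30min at room temperature.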

[7] = qHTS assay to identify small molecule agonists of the sonic hedgehog signaling (Shh) pathway - cell viability counter screen (AID 1259366); also: nearly all actives have a fitted effect of over 50% in size
Outline: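 Stable Gli1-Luc NIH/3T3 clone, 2,000 cells/well. Compound exposure 24hr at 37C. Read-out: CellTiter-Fluor fluorescence.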

[8] = qHTS assay to identify small molecule antagonists of the sonic hedgehog signaling (Shh) pathway - cell viability counter screen (AID 1259367); also: nearly all actives have a fitted effect of over 55% in size
Outline: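 Viability was read by CellTiter-Fluor fluorescence in the same wells, reagent added 23 hr into compound treatment and incubated 1 hr at 37C. The 3T3 Gli1-Luc reporter cells (2,000/well) received conditioned medium after compound and ran 24 hr.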

[9] = qHTS assay to identify small molecule agonists of the sonic hedgehog signaling (Shh) pathway (AID 1259368; calls by dose curve;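 also: NIH/3T3-derived 3T3Gli1-Luc cells carrying a stable Gli1-driven firefly luciferase reporter; series mostly up to about 92 µM; nearly all actives have a fitted effect of over 15% in size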)
Outline: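 Stable NIH/3T3 Gli1-Luc reporter clone; 24 hr cpd exposure after a 4 hr settling period; luminescence endpoint.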

[10] = qHTS assay to identify small molecule phospholipidosis (PLD) inducers (AID 1259344; active = well fitted curve in the direction sought with a large enough effect; an effect the other way counts as inactive or inconclusive)
Outline: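 Phospholipid accumulation was scored by imaging: fixed, Hoechst-counterstained HepG2 cells stained with LipidTOX Red after 24 h compound exposure at 37 C. Read-outs were pit count and pit intensity per well or per cell, with amiodarone and DMSO controls.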

Estrogen receptor (Homo sapiens), sequence (P03372 whole entry, looked up): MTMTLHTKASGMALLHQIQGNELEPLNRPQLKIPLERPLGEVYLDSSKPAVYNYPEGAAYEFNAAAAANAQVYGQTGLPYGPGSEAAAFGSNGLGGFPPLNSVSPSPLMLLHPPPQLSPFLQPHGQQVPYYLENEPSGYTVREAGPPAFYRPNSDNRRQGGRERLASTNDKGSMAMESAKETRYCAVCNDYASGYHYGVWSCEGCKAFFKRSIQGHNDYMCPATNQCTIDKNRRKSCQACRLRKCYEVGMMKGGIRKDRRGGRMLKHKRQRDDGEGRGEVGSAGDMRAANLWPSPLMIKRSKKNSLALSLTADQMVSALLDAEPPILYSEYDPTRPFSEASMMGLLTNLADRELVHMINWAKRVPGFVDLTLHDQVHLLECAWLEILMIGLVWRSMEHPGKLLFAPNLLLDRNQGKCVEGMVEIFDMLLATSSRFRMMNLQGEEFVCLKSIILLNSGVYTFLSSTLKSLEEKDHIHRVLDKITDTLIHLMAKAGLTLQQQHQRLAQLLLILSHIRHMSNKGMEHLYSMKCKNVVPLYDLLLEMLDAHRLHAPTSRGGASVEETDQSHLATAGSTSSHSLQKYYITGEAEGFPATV
Androgen receptor (Homo sapiens), sequence (P10275 whole entry, looked up): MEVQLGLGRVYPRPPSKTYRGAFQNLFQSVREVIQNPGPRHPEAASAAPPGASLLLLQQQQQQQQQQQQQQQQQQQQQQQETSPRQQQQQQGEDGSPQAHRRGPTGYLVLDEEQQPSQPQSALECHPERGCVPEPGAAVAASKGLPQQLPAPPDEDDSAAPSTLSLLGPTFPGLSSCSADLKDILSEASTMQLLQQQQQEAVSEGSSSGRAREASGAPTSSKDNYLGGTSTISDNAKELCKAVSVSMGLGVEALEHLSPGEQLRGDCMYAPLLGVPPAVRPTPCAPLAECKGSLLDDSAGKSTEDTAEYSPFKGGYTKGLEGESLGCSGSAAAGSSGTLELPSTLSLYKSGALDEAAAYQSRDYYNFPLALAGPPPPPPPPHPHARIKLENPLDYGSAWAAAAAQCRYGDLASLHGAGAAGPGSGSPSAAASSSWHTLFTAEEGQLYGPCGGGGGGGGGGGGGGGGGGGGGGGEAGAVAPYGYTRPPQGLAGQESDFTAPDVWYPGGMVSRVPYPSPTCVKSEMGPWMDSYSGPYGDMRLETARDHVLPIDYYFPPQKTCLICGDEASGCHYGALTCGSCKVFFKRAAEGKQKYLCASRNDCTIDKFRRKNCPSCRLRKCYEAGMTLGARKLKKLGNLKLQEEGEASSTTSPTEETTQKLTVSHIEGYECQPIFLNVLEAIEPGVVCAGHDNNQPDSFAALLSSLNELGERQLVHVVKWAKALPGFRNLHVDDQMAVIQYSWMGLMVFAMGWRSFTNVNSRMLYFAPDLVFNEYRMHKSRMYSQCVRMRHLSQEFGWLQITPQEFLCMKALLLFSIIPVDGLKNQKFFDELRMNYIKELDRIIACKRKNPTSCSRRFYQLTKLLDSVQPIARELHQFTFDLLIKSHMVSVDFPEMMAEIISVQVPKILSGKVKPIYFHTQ

Compound	outcome [1]	Potency [2]	Potency [3]	outcome [4]	Potency [5]	outcome [6]	Potency [7]	Potency [8]	outcome [9]	PLD induction [10]	Potency [10]
OC1CCCCC1c1ccccc1 (configuration not stated)	inactive	inactive	inactive	inactive	inactive	inactive	inactive	inactive	inactive	–	–
NC(=O)COCCN1CCN(C(c2ccccc2)c2ccc(Cl)cc2)CC1 (configuration not stated)	inactive	inactive	inactive	inactive	–	inactive	inactive	inactive	inactive	-1.34% [at 1.53 µM]	–
CC(C)(CC(=O)O)C(=O)O	inactive	inactive	inactive	inactive	inactive	inactive	inactive	inactive	inactive	–	–
FC1(F)C(F)(F)C(F)(F)C2(F)C(F)(F)C(F)(F)C(F)(F)C(F)(F)C2(F)C1(F)F (configuration not stated)	inactive	inactive	inactive	inactive	inactive	inactive	inactive	inactive	inactive	–	inactive
C=C(C)CS(=O)(=O)O	inactive	inactive	inactive	inactive	inactive	inactive	inactive	inactive	inactive	–	–
O=c1cc(-c2ccccc2)oc2ccccc12	inactive	inactive	7.7 µM (active) and 3.83 µM (active)	inactive	24.3 µM (active) and 17.6 µM (active)	inactive	inactive	inactive	inactive	-2.02% [at 3.15 µM]	–
CC(C(=O)O)c1ccc(CC2CCCC2=O)cc1 (configuration not stated)	inactive	inactive	–	inactive	inactive	inactive	inactive	inactive	inactive	–	inactive
O=C(O)COc1nn(Cc2ccccc2)c2ccccc12	inactive	inactive	inactive	inactive	inactive	inactive	inactive	inactive	inactive	–	inactive
CC(C)(O)C(=O)c1ccccc1	inactive	inactive	inactive	inactive	–	inactive	–	inactive	inactive	–	–
O=C[C@H](O)[C@@H](O)[C@H](O)[C@H](O)CO	inactive	inactive	–	inactive	inactive	inactive	inactive	inactive	inactive	-4.07% [at 7.66 µM]	–
CC(=O)CC(C)C	inactive	inactive	inactive	–	inactive	inactive	inactive	inactive	inactive	–	–
ClC(Cl)(Br)Br	inactive	inactive	inactive	inactive	inactive	inactive	–	inactive	inactive	–	–
CC(=O)OCC(CCn1cnc2cnc(N)nc21)COC(C)=O	inactive	inactive	inactive	inactive	inactive	inactive	inactive	inactive	inactive	–	inactive
CCn1nc(C(=O)O)c(=O)c2cc3c(cc21)OCO3	inactive	inactive	inactive	inactive	inactive	inactive	inactive	inactive	inactive	–	inactive
COc1ccc2c(c1)c(CC(=O)OCC(=O)O)c(C)n2C(=O)c1ccc(Cl)cc1	inactive	inactive	inactive	–	inactive	inactive	inactive	inactive	inactive	–	inactive
CN1CC(=O)NC1=N	inactive	inactive	inactive	–	–	inactive	inactive	inactive	inactive	–	inactive
Cc1cnc(NS(=O)(=O)c2ccc(N)cc2)nc1	inactive	inactive	inactive	inactive	inactive	inactive	inactive	inactive	inactive	–	–
NS(=O)(=O)c1ccc(C(=O)O)cc1	inactive	inactive	inactive	inactive	–	inactive	inactive	inactive	inactive	–	inactive
O=S(O)CO	inactive	inactive	inactive	inactive	inactive	inactive	inactive	inactive	inactive	–	inactive
NS(=O)(=O)c1cc(C(=O)NN2C[C@H]3[C@H]4CCC(C4)[C@H]3C2)ccc1Cl	inactive	inactive	inactive	inactive	inactive	inactive	–	inactive	inactive	–	–
NS(=O)(=O)c1cc2c(cc1Cl)NC(C1CC3C=CC1C3)NS2(=O)=O (configuration not stated)	inactive	inactive	inactive	inactive	inactive	inactive	inactive	inactive	inactive	–	inactive
CCCCOCCOCCOCc1cc2c(cc1CCC)OCO2	inactive	inactive	inactive	–	inactive	inactive	inactive	inactive	inactive	–	inactive
CCOc1ccc(C(=O)OCCN(CC)CC)cc1	inactive	inactive	inactive	–	inactive	inactive	inactive	inactive	inactive	–	inactive
CC(=O)Nc1ccc(S(N)(=O)=O)cc1	inactive	inactive	inactive	inactive	inactive	inactive	inactive	inactive	inactive	–	–
